# A selection: hits, their analogues and other compounds. The true share with any hit is near 0.5%.
# E coli growth-1: E. coli V3065 growth inhibition, primary screen, counter-screen for AddAB inhibitor project, absorbance, OD600; 18 h; inhibition, % at 11.9 µM; actives 0.27% (n = 330,000);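 active = inhibition above the campaign's mean inhibition across all tested compounds plus 3 SD, cut at about 9.9% in these data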;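 note: uninfected addAB+ strain grown without phage in ampicillin broth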
# phage Ecoli inh: growth loss of phage-infected E. coli, primary screen, RecBCD inhibitor project, absorbance, with phage, HTS; actives 0.26% (n = 360,000); inhibition, % at 11.9 µM; AID 651602, 2012; in the data active = inhibition above about 11%
# E coli growth-2: E. coli growth inhibition, primary screen, OD600 | Escherichia coli growth, 23 h; stronger effect = lower value | OD600 absorbance (concentration not given with the values) | actives 0.21% (n = 330,000);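 active = OD600 absorbance below the run mean of sample wells minus 3.6 SD, in any replicate, cut at about 0.56 in these data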
# Tat transport: E. coli Tat export inhibitors, primary screen, MC4100, TorA-mCherry reporter, fluorescence, single point | inhibition, % at 10 µM | actives 0.036% (n = 340,000);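 active = mean replicate inhibition at least 50% and at least half of replicates individually reaching 50%; inconclusive = only one of the two criteria met; inactive = neither criterion met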;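 note: exported cargo escapes ClpAP degradation while cytoplasmic cargo is degraded and loses fluorescence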
# AddAB inh: growth inhibition of E. coli expressing H. pylori AddAB, primary screen, AddAB inhibitor project, absorbance; AID 435030, 2010; actives 0.29% (n = 330,000); inhibition, % at 11.9 µM; in the data active = inhibition above about 12%
# AddAB conf: growth loss of phage-infected E. coli expressing H. pylori AddAB, confirmation, AddAB inhibitor project, absorbance, E. coli V3065, T4 phage, triplicate | inhibition, % at 11.9 µM | OD; T4 phage with gene 2 nonsense mutations | shares compounds with AddAB inh | actives 64% (n = 880);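 active = mean inhibition above a set limit taken from the earlier primary screen, cut at about 13% in these data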;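 note: higher means less bacterial growth since AddAB block lets phage replicate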
# RecBCD counter: growth loss of RecBCD+ E. coli with mutant T4 phage, counter-screen for AddAB inhibitor project, absorbance, V66 E. coli; actives 73% (n = 880); shares compounds with AddAB inh; OD growth; inhibition, % at 11.9 µM; AID 488955, 2010;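 active = mean inhibition above the mean of solvent-only control wells plus 3 SD, cut at about 4% in these data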;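 note: optical density read after an 18 h incubation at 37 °C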
# bact viab count: bacterial viability inhibition counter-screen, confirmation, counter-screen for AddAB inhibitor project, absorbance; inhibition, % at 11.9 µM; absorbance (AddAB counterscreen); shares compounds with AddAB inh; AID 488956, 2010; actives 35% (n = 880); in the data active = inhibition above about 25%
# Numbers stand for hits; – = inactive; ? = inconclusive; · = not tested or not shown.
SMILES,E coli growth-1,phage Ecoli inh,E coli growth-2,Tat transport,AddAB inh,AddAB conf,RecBCD counter,bact viab count
COc1ccc(CNC(=S)NN=Cc2ccncc2)cc1,·,·,–,·,·,·,·,·
CCn1cc(C(=O)O)c(=O)c2cnc(N3CCN(C(=S)NC(=O)c4ccc(OC)cc4)CC3)nc21,–,–,0.429,–,–,·,·,·
CCCNC(=O)c1ccc2c(=O)c(O)c(-c3ccsc3)[nH]c2c1,17.8,·,·,–,17.8,12.6,12.4,–
COc1ccc(-c2oc3cccnc3c2C=Cc2ccc(OC)c(OC)c2)cc1,·,·,–,·,·,·,·,·
CCc1cccc(NC(=O)CCCSc2nc3ccccc3[nH]2)c1,–,–,–,–,12,–,–,–
O=C(COC(=O)C1CCN(S(=O)(=O)c2ccc3c(c2)OCCO3)CC1)NC1CCS(=O)(=O)C1 (configuration not stated),9.8,–,–,–,26,–,–,–
N/C(=N/OC(=O)c1ccc(Cl)cc1)c1ncc([N+](=O)[O-])s1,–,–,·,–,19,43,–,–
COc1ccc(NC(=O)CSc2nnc(Cc3cccn3C)n2-c2ccc(OC)cc2)cc1,–,–,–,–,–,·,·,·
S=C(NCc1ccc(Cl)cc1Cl)Nc1ccccc1,–,–,–,–,–,·,·,·
COc1cc(C=NN=C2NC(=O)C(Cc3ccccc3)S2)ccc1O (configuration not stated),·,·,–,·,·,·,·,·
CCOC(=O)c1[nH]c2ccccc2c1NC(C)=O,–,–,–,–,–,·,·,·
Nc1nonc1C(=O)NCCN=Cc1cc(Cc2ccccc2)cc(Br)c1O,–,·,–,?,18.5,19.5,8.8,–
CC[n+]1c(/C=C2\Sc3ccccc3N2C)ccc2cccc(C)c21,·,–,0.33,–,·,·,·,·
CCc1ccc(C(C(=O)NCc2ccccc2)N(C(=O)c2csnn2)C2CC2)cc1 (configuration not stated),46,–,–,–,99,–,–,–
CN(C)C1CCN(Cc2cc(COCc3ccccc3)c3cccnc3c2O)C1 (configuration not stated),10.3,·,·,–,–,·,·,·
COc1ccc(-n2nc(C(=O)NCC(=O)Nc3cccc(NC(C)=O)c3)c3ccccc3c2=O)cc1,–,–,0.57,–,–,·,·,·
Cc1ccc(S(=O)(=O)Nc2ccc(S(=O)(=O)Nc3nccs3)cc2)c([N+](=O)[O-])c1,–,–,–,–,16,–,4.1,–
O=C(N/N=C/c1c(O)n(-c2ccccc2Cl)c(=O)c2ccccc12)c1cccnc1,·,–,–,–,·,·,·,·
Fc1cccc(NC(=S)NCc2ccccc2Cl)c1,11,–,–,–,19,33,26,33
O=C(NCc1ccccc1)C(c1ccccc1)N(C(=O)c1csnn1)C1CC1 (configuration not stated),–,–,–,–,–,·,·,·
COc1cc(O)c2c(=O)c3c(OC4OC(CO)C(O)C(O)C4O)ccc(O)c3oc2c1 (configuration not stated),·,·,–,·,·,·,·,·
O=C(C1=CC(C2CC2)CC(OCCCCO)O1)N1CCN(Cc2ccccc2)CC1 (configuration not stated),·,·,–,·,·,·,·,·
O=C1NC(Cc2cn(S(=O)(=O)c3ccccc3)c3ccccc23)C(=O)NC1Cc1ccccc1 (configuration not stated),·,·,–,·,·,·,·,·
COc1ccc([N+]([O-])=Cc2ccoc2)cc1,·,·,–,·,·,·,·,·
Cc1cc(NC(=O)Nc2cccc([N+](=O)[O-])c2)no1,–,–,–,–,–,·,·,·
SMILES,E coli growth-1,phage Ecoli inh,E coli growth-2,Tat transport,AddAB inh,AddAB conf,RecBCD counter,bact viab count
CCC(c1nnnn1CS(=O)(=O)c1ccc(C)cc1)N1CCN(c2nc3ccccc3s2)CC1 (configuration not stated),32,–,–,–,44,–,–,–
O=C(Nc1cccc(Cl)c1)Nc1nccs1,–,–,0.54,–,–,·,·,·
COCCN1C(=O)NC(c2cccc(C(F)(F)F)c2)C(C(C)=O)C1C (configuration not stated),·,·,–,·,·,·,·,·
O=c1c2ccccc2[nH]c2ccccc12,–,–,–,–,14,–,4.8,–
Cc1onc(-c2ccccc2)c1C(=O)O/N=C(\N)c1ccc([N+](=O)[O-])o1,–,–,·,–,16,33,–,–
Cc1ncc([N+](=O)[O-])n1CCOC(=O)c1ccccc1,–,–,–,–,–,·,·,·
O=C1CCC(c2ccc(-n3ccnc3)cc2)=NN1,–,–,0.48,–,–,·,·,·
CCCS(=O)(=O)N1CCC(C(=O)NCc2ccccc2Cl)CC1,–,–,–,–,12,14,5.8,–
O=S1(=O)CCC(NC(=S)SCCOc2ccccc2)C1 (configuration not stated),–,–,0.49,–,–,·,·,·
Cc1ccc(Cn2c(C)c3cnn(CC(=O)NC4CCCC4)c(=O)c3c2C)cc1,86.5,–,–,–,98.9,–,–,–
O=C(N/N=C\c1c(O)ccc2ccccc12)c1ccc(O)cc1,–,–,·,–,–,·,·,·
Cc1ccc(C(=O)Oc2ccc(Cl)c3cccnc23)cc1[N+](=O)[O-],–,–,–,–,–,·,·,·
NC(=NOC(=O)c1ccc(Cl)cc1)c1ncc([N+](=O)[O-])s1,·,·,0.46,·,·,·,·,·
Oc1ccccc1Nc1nc(NCc2ccco2)c2ccccc2n1,–,–,·,–,–,·,·,·
CSCCC(NC(=O)OC(C)(C)C)c1nnc(SCC(N)=O)o1 (configuration not stated),·,·,–,·,·,·,·,·
COc1c2ccoc2c(OCC(O)C(C)(C)O)c2oc(=O)ccc12 (configuration not stated),·,·,–,·,·,·,·,·
CCCCC(=O)O[C@H]1CC[C@H]2[C@@H]3CCc4cc(O)ccc4[C@H]3CC[C@]12C,–,–,·,–,97.0,–,–,–
CCCCn1c(=O)[nH]c2ccccc21,–,–,–,–,13.9,–,–,–
COc1ccccc1NC(=O)C(C#N)=Cc1c(C)nn(-c2ccc(F)cc2)c1Cl,·,·,–,·,·,·,·,·
CCc1nnc(NS(=O)(=O)c2ccc(N/C=C/C(=O)c3ccc(C)cc3)cc2)s1,11,–,·,–,17,–,–,–
CCn1cc(C(=O)NCC(C)C)c(=O)c2cc(F)c(N3CCN(C(=O)c4ccco4)CC3)cc21,–,–,–,–,–,·,·,·

# Screens (PubChem)
